Screening data deposited in PubChem BioAssay by National Center for Advancing Translational Sciences (NCATS).
TDP1 inh: TDP1 (human) enzyme inhibition. 350,000 compounds, 0.28% hits. AID 485290. Potency, µM (highest dose often 130 µM), hits mostly inhibitors. recombinant TDP1, AlphaScreen DNA substrate cleavage. Q9NUW8; note: nearly all actives have a fitted effect of over 40% in size
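Recombinant human Tdp1 (E. coli-expressed, 1 nM final) preincubated with compounds 15 min at room temperature, then 5'-biotin/3'-phosphotyrosine-FITC DNA substrate (15 nM final) added for 5 min. AlphaScreen beads (10 ug/ml final) added 10 min; cleavage lowers signal.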
KDM4E inh: blocks human JMJD2E demethylase activity. Potency, µM (titrated, usually from 57.1 µM), hits mostly inhibitors. JMJD2E catalytic domain, FDH-coupled NADH fluorescence (FDH is formaldehyde dehydrogenase). 230,000 compounds, 1.6% hits. B2RXH2; active = well fitted inhibition curve with a large enough effect, not every such curve was filed as active; inconclusive = small, poorly fitted or top-dose-only effect, or another doubt; inactive = no such curve, though single readings can be large or run the other way; note: nearly all actives have a fitted effect of over 50% in size
L3MBTL1 inh: blocks human L3MBTL1; AlphaScreen L3MBTL1–H3K9me1 peptide binding; Potency, µM (series often up to 57.1 µM), hits mostly inhibitors; 230,000 compounds, 0.66% hits; AID 485360; note: nearly all actives have a fitted effect of over 60% in size
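L3MBTL1 50 nM + b-AHA-H3(1-15)K9me1 75 nM, 30 min RT; compound added, 30 min RT; streptavidin donor/Ni-chelate acceptor beads 10 ug/mL each final, 30 min RT dark; AlphaScreen read.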
APEX1 inh: APE1 (human) endonuclease inhibition; P27695; recombinant APE1, TAMRA/BHQ-2 abasic DNA cleavage fluorescence; Potency, µM (top dose mostly 65.8 µM), most hits filed as inhibitors; 350,000 compounds, 0.35% hits; note: nearly all actives have a fitted effect of over 55% in size
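Substrate: short duplex with […] THF abasic site, 5'-TAMRA and 3'-BHQ-2, 50 nM final. APE1 at 0.75 nM, preincubated 15 min RT with compound. Fluorescence increase from first to third read measured activity.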
RECQ1 inh-1: blocks DNA unwinding by human RECQ1. AID 2549. Potency, µM (doses to about 57.3 µM), usual class: inhibitors. 240,000 compounds, 0.54% hits. P46063. RECQ1 DNA unwinding, red fluorescence kinetic read; note: nearly all actives have a fitted effect of over 30% in size
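50 nM RECQ1T1 preincubated 15 min with compound in Tris pH 8.0 buffer with MgCl2, DTT, Tween-20 and 2.5 ug/ml poly(dI-dC); started with 200 nM TAMRA/BHQ-2 forked duplex and 2 mM ATP. Unwinding read as fluorescence (525/598 nm), two reads 2 h apart.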
BLM helicase inh: Bloom syndrome helicase (human) inhibition | P54132 | recombinant BLM DNA unwinding, fluorescence dequenching | Potency, µM (doses to about 56.1 µM), hits mostly inhibitors | 350,000 compounds, 0.2% hits | AID 2528; note: nearly all actives have a fitted effect of over 35% in size
RECQ1 inh conf: confirmation of human RECQ1 helicase inhibitors; shares compounds with RECQ1 inh-1; RECQ1 helicase DNA unwinding, fluorescence; Potency, µM (series often up to 229 µM), most hits filed as inhibitors; 610 compounds, 28% hits; note: nearly all actives have a fitted effect of over 45% in size
ADP FP counter: displaces ADP in a fluorescence polarization counter-screen for RECQ1 hits | shares compounds with RECQ1 inh-1 | ADP fluorescence polarization displacement counterscreen | Potency, µM (highest dose often 228 µM), usual class: inhibitors | 530 compounds, 27% hits; note: nearly all actives have a fitted effect of over 45% in size
RECQ1 inh-2: blocks human RECQ1 DNA unwinding | Potency, µM (series often up to 119 µM), usual class: inhibitors | recombinant RECQ1 DNA unwinding, red fluorescence | 1,100 compounds, 15% hits | shares compounds with RECQ1 inh-1; note: nearly all actives have a fitted effect of over 50% in size
Hits are given with their value; – = inactive; ? = inconclusive; · = no result shown; [ ] = remark or other dose. The full list was thinned out, with hits kept by preference. Unless noted, calls come from the whole dose curve; as a rule, active = well fitted curve in the direction sought with a large enough effect; inconclusive = small, poorly fitted or top-dose-only effect, or another doubt; inactive = no such curve, though single readings can be large; an effect the other way counts as inactive or inconclusive.

SMILES	TDP1 inh	KDM4E inh	L3MBTL1 inh	APEX1 inh	RECQ1 inh-1	BLM helicase inh	RECQ1 inh-2	others
O=S1(=O)N=C(Oc2ccc(C(F)(F)F)cc2)c2ccccc21	–	·	·	·	·	·	·
Cc1ccc(NC(=O)c2ccc(OCc3c(C)noc3C)cc2)cc1	–	–	–	–	–	–	·	RECQ1 inh conf=–;ADP FP counter=50µM
Cc1ccc(-n2cccc2C(=O)NS(=O)(=O)c2ccc(C)cc2)cc1	·	–	–	–	?	–	?
CCCCC1=CC2=CC(=O)C(C)(OC(=O)C3CCCC3)C(=O)C2=CO1 (centres undefined)	–	–	·	–	?	–	79µM
CCC1CCC2(C1)N=C(Nc1nc3ccccc3o1)NC1=C2C(=O)CCC1 (centres undefined)	–	·	·	·	·	·	·
O=[N+]([O-])c1ccc(Sc2cccc[n+]2[O-])c2nonc12	–	–	?	?	?	?	25µM
COC(=O)C1=C(C(=O)OC)[C@@H]2N(C)c3ccc(OC)cc3[C@@]23C[C@@H](C(=O)OC)N(S(=O)(=O)c2ccc(C#N)cc2)C3=N1	–[12.3 µM]	–[11.4 µM]	·	–[12.4 µM]	–[11.5 µM]	–[12.4 µM]	·
Cc1noc(C)c1C(=O)OCC(=O)c1c[nH]c2ccccc12	–	–	–	–	–	–	·
Cc1c(NC(=O)C(C)OC(=O)CC2Sc3ccccc3NC2=O)c(=O)n(-c2ccccc2)n1C (centres undefined)	–	–	–	–	–	–	·	RECQ1 inh conf=–;ADP FP counter=–
Cc1onc(-c2c(F)cccc2Cl)c1C(=O)OCC(=O)c1c[nH]c2ccccc12	·	–	·	?	22µM	–	–
CCc1cccc(-n2nnc(-c3nc(-c4cccs4)no3)c2N)c1	–	·	·	·	·	–	·
CN1/C(=C\C(=O)COC(=O)CNC(=O)c2ccc3ccccc3c2)C(C)(C)c2ccccc21	–	?	–	–	35µM	–	56µM
CC(C)(C)c1ccc(C(=O)Nc2ccc(NC(=O)c3ccc(Cl)c(Cl)c3)cc2)cc1	–[12.3 µM]	·	·	·	·	–	·
CCN(CC)c1ccc2cc(C(=O)Nc3cccnc3N3CCOCC3)c(=O)oc2c1	–	–	–	–	–	–	·
CC(=O)C(C(C)=O)C1(O)C(=O)c2ccccc2C1=O	–	–	?	?	?	?	–
Cc1cc(/C=C\c2nc(O)c([N+](=O)[O-])c(=O)[nH]2)c(C)n1-c1ccccc1	·	–	–	?	25µM	–	?
CC(=O)O[C@@H]1CC2CCC1(C)C2(C)C (some centres undefined)	·	·	·	–	·	·	·
COC(=O)c1ccc(-c2csc(NC(=O)c3ccc(S(=O)(=O)N4CCc5ccccc5C4)cc3)n2)cc1	–	–	–	–	–	–	·	RECQ1 inh conf=–;ADP FP counter=–
COc1ccccc1N1C(=O)CC(N2CCc3ccccc32)C1=O (centres undefined)	–	?	?	?	?	–	–
COc1cc2c(c(OC)c1OC)-c1c(cc3c(c1OC)OCO3)CC(C)C(C)(O)C2OC(=O)c1ccccc1 (centres undefined)	–	·	·	–	–	–	·
CC1CC=CC2C1C(=O)N(Cc1ccccc1)C2c1ccc(-c2ccc(N(C)C)cc2)cc1F (centres undefined)	–	·	·	–	–	–	·
COc1ccc(CCN2C(=O)C3C4CC(C5C(C(=O)NN)=NOC45)C3C2=O)cc1OC (centres undefined)	–	–	·	–	–	–	·
O=C(CNC(=O)c1ccc(S(=O)(=O)N2CCCC2)cc1)N/N=C/c1ccc(Cl)cc1Cl	–	–	–	–	–	–	·	RECQ1 inh conf=–;ADP FP counter=–
CCC(c1nnnn1Cc1ccco1)N(Cc1cc2cc(C)cc(C)c2[nH]c1=O)CC1CCCO1 (centres undefined)	–	?	·	–	?	–	–
COc1cc(OC)cc(C(=O)Nc2cc(-c3nc4cccnc4s3)ccc2C)c1	–	·	·	·	·	–	·
SMILES	TDP1 inh	KDM4E inh	L3MBTL1 inh	APEX1 inh	RECQ1 inh-1	BLM helicase inh	RECQ1 inh-2	others
COc1ccc(-c2csc(NC(=O)c3ccc(S(=O)(=O)N4CCc5ccccc5C4)cc3)n2)cc1	–	?	–	–	–	–	·	RECQ1 inh conf=–;ADP FP counter=–
CC(=O)NC(=S)Nc1ccc(NC(=S)NC(=O)/C=C/c2ccco2)cc1	·	–	·	?	?	–	–
CCN(c1ccccc1)c1nc(N)nc(C#N)n1	–	·	·	·	·	·	·
COc1cc(F)c(S(=O)(=O)N2CCN(S(=O)(=O)c3cccs3)CC2)c(F)c1	–	·	·	·	·	·	·
Cc1ccc(S(=O)(=O)N2CCN(c3nc(-c4cncn4C)nc4ccccc34)CC2)cc1	–	·	·	·	·	·	·
CCOc1ccc2nc(SCC(=O)N3c4ccccc4Sc4ccccc43)sc2c1	–	–	–	–	–	–	·	RECQ1 inh conf=–;ADP FP counter=–
O=C(c1cccc(Cl)c1Cl)N(Cc1ccco1)Cc1cccs1	–	·	·	·	·	·	·
CCc1ccc(N2C(=O)CN(Cc3sccc3C)C2=S)cc1	–	–	·	–	1.6µM	–	–	RECQ1 inh conf=–;ADP FP counter=–
COC(=O)c1sc2ccccc2c1NC(=O)c1ccc(S(=O)(=O)N2CC(C)CC(C)C2)cc1 (centres undefined)	–	–	–	–	–	–	·	RECQ1 inh conf=–;ADP FP counter=–
Cc1c2cnn(CC(=O)Nc3c(F)c(F)cc(F)c3F)c(=O)c2c(C)n1Cc1ccccc1F	–	?	·	?	25µM	?	?
CC1=CC2=NC(=O)/C(=C\c3cc(C)n(-c4ccccc4)c3C)C(=N)N2O1	–	–	–	–	–	–	·
C#C[C@]1(O)CC[C@H]2[C@H]3CCC4=Cc5oncc5C[C@]4(C)[C@@H]3CC[C@]21C	–	–	·	–	–	–	·
CN1/C(=C\C(=O)COC(=O)c2ccc(O)c(O)c2)C(C)(C)c2ccccc21	–	?	–	–	25µM	–	40µM
Cc1cc(N)c2ccccc2[n+]1CCCCCCCCCC[n+]1c(C)cc(N)c2ccccc21	–	?	·	?	?	–	·	RECQ1 inh conf=?;ADP FP counter=22µM
Cc1cc(O)c2c(c1)OC1(C)CCC3C(C)(C)CCCC34COC2C14 (centres undefined)	·	·	·	·	·	–	·
O=C(NC1CCC(O)CC1)c1cc(-c2ccco2)nc2ccccc12 (centres undefined)	·	?	·	?	22µM	–	?
C=CCN1C=C2C(=O)C(C)(OC(=O)CC)C(=O)C=C2C=C1CCCC (centres undefined)	–[12.3 µM]	–[11.4 µM]	·	–[12.4 µM]	–[11.5 µM]	–[12.4 µM]	·
Cc1ccc(C2=NC(=O)/C(=C/c3cc(O)c(O)c(Br)c3)S2)cc1	–	13µM	·	2µM	3.5µM	3.5µM	6.3µM	RECQ1 inh conf=22µM
